Reference: PubChem BioAssay AID743455 (The Scripps Research Institute Molecular Screening Center, 2014)
This is one part of the list. The source made the active and inactive calls.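 Rule for the calls: active = IC50 at or below 10 µM; inactive = IC50 above 10 µM.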

Experiment: BODIPY product fluorescence quenching artefacts – biochemical, QFRET, 535nm, artefact control for HGIII-sPLA2 inhibitor project, dose response (AID 743455)
Conditions: BODIPY FL product fluorescence interference, cell-free

IC50, inactive:
COc1ccc(C(=O)NC(=S)NNC(=O)c2c(-c3ccccc3)noc2C)cc1 > 122 µM
O=C(NNC(=S)NC1CCCCC1)c1ccccc1Cl > 122 µM
O=C1C(=O)N(Cc2ccc(-c3ccsc3)cc2)c2ccc(OC(F)(F)F)cc21 > 122 µM
Cc1cccc(-n2cnc(C(=O)NNC(=S)Nc3ccccc3)c2)n1 > 122 µM
O=C(N/N=C/c1cc(Cl)cc([N+](=O)[O-])c1O)C(O)(c1ccccc1)c1ccccc1 > 122 µM
COc1ccc(Cl)cc1C(=O)NNC(=S)NC1CCCC1 > 122 µM
O=C(NNC(=S)Nc1ccc(F)cc1)[C@H]1C[C@@H]1c1ccccc1 > 122 µM
COc1ccc2c(c1)c(=Cc1ccc(N(C)C)cc1)c1cc(-c3ccccc3)[n+](C)n12 > 122 µM
Cc1ccc2sc(NNC(=O)c3ccc4c(c3)OCCO4)nc2c1C > 122 µM
O=C(NNC(=S)Nc1ccc(Br)cc1Cl)c1ccco1 > 122 µM
Cn1cc(Cl)c(C(=O)NNC(=S)Nc2cccc(Cl)c2)n1 > 122 µM
C/C(=N\NC(=S)Nc1ccc(C)cc1)c1cc2ccccc2o1 > 122 µM
CC(C)CC(=O)NC(=S)NNC(=O)c1cccc([N+](=O)[O-])c1 > 122 µM
